Values joined by “and” are separate entries in the source; they are usually repeats but may differ in a detail not shown here. Equal values may be shown once. Read-outs that look alike come from different tables or passages of the source.
Columns and labels:
MAP3K3 = conditions: concentration: 1 μM, replicates: in singlicate, n = 1
MAP3K4 = conditions: concentration: 1 μM, replicates: in singlicate, n = 1
MAP4K2 = conditions: concentration: 1 μM, replicates: in singlicate, n = 1
MAP4K3 = conditions: concentration: 1 μM, replicates: in singlicate, n = 1
MAP4K4 = conditions: concentration: 1 μM, replicates: in singlicate; n = 1
MAP4K5 = conditions: concentration: 1 μM, replicates: in singlicate; n = 1
MAPKAPK2 = conditions: concentration: 1 μM, replicates: in singlicate, n = 1
MAPKAPK5 = conditions: concentration: 1 μM, replicates: in singlicate, n = 1
MARK1 = conditions: concentration: 1 μM, replicates: in singlicate; n = 1
MARK2 = conditions: concentration: 1 μM, replicates: in singlicate, n = 1
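Note: KINOMEscan kinase panel screen.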

SMILES	%Inh (MAP3K3)	%Inh (MAP3K4)	%Inh (MAP4K2)	%Inh (MAP4K3)	%Inh (MAP4K4)	%Inh (MAP4K5)	%Inh (MAPKAPK2)	%Inh (MAPKAPK5)	%Inh (MARK1)	%Inh (MARK2)	%Inh (MAP3K3; 1 µM)	%Inh (MAP3K4; 1 µM)	%Inh (MAP4K2; 1 µM)	%Inh (MAP4K3; 1 µM)	%Inh (MAPKAPK2; 1 µM)	%Inh (MAPKAPK5; 1 µM)	%Inh (MARK2; 1 µM)
Fc1cccc(COc2ccc(Nc3ncnc4cc[nH]c34)cc2Cl)c1	0%	4%	0%	0%	21%	7%	4%	26%	0%	36%	–	–	–	–	–	–	–
Cn1cc(-c2ccc3c(c2)CCN3C(=O)Cc2cccc(C(F)(F)F)c2)c2c(N)ncnc21 [GSK2606414]	0%	12%	0%	0%	10%	10%	100%	0%	6%	0%	–	–	–	–	–	–	–
COc1ccc(Nc2nccc(N3CCC(NC(=O)Nc4ccc5c(c4)OCO5)C3)n2)cc1 (stereo not shown) [GSK1379745]	0%	15%	0%	5%	5%	4%	17%	0%	0%	0%	–	–	–	–	–	–	–
CC(C)N1CCC(n2cnc(-c3ccc(F)cc3)c2-c2ccnc(N)n2)CC1 [SB-223132]	0%	26%	0%	0%	0%	0%	1%	0%	0%	0%	–	–	–	–	–	–	–
CCc1nc(-c2cccc(N(C)S(=O)(=O)c3ccccc3)c2)c(-c2ccnc(Nc3ccc(N4CCN(C(C)=O)CC4)nc3)n2)s1 [GSK1645895]	0%	18%	0%	0%	0%	17%	0%	0%	0%	4%	–	–	–	–	–	–	–
O=C(c1ccc(-c2cc(-c3c[nH]nc3-c3ccccn3)ccn2)cc1)N1CCCC1 [GW792479]	11%	25%	0%	0%	5%	0%	0%	0%	0%	4%	–	–	–	–	–	–	–
Cc1ccc(NC(=O)c2cccc(C#N)c2)cc1-c1ccc(C(=O)Nc2ccncc2)cc1 [GSK1398463]	0%	35%	0%	11%	4%	0%	24%	0%	0%	0%	–	–	–	–	–	–	–
CC(C)(C)c1ccc(-n2cnc3c(N)ncnc32)cc1 [SKF-97263]	0%	10%	11%	5%	6%	6%	23%	8%	0%	0%	–	–	–	–	–	–	–
Fc1ccc(-c2ncn(CCCNCc3ccccc3)c2-c2ccncc2)cc1	16%	7%	14%	0%	0%	12%	10%	19%	0%	0%	–	–	–	–	–	–	–
O=C(NCCCN1CCCC1=O)c1cnc(NCc2cc(Cl)ccc2Cl)nc1NC1CCNCC1	57%	12%	0%	16%	0%	19%	0%	0%	0%	0%	–	–	–	–	–	–	–
FC(F)(F)c1ccc(-c2cc(-c3c[nH]nc3-c3ccccn3)ccn2)cc1 [GW599550]	0%	0%	0%	0%	60%	8%	28%	0%	0%	0%	–	–	–	–	–	–	–
COc1ccc(NC(=O)c2ccc(-c3cc(-c4nnc(C)o4)ccc3C)cc2)cc1 [GW595885]	0%	20%	0%	0%	4%	0%	25%	0%	0%	0%	–	–	–	–	–	–	–
COc1ccc(-c2nc3n(c2-c2ccncc2)CCC3)cc1 [SKF-104493]	–	–	–	–	0%	0%	–	–	0%	–	6% and 0%	28% and 3%	7% and 0%	0% and 8%	12% and 9%	13% and 10%	0% and 11%
COc1ccc(Nc2nccc(N3CCC(NC(=O)c4cccc(NC(C)=O)c4)C3)n2)cc1 (stereo not shown) [GSK1379732]	0%	0%	0%	0%	0%	0%	0%	0%	0%	0%	–	–	–	–	–	–	–
CNc1nccc(-c2c(-c3ccc(F)cc3)ncn2C2CCN(C)CC2)n1 [SB-222903]	0%	0%	0%	0%	0%	0%	0%	0%	0%	0%	–	–	–	–	–	–	–
O=c1cc(N2CCOCC2)nc2n(Cc3cccc(Cl)c3)ccn12 [GSK2296823]	0%	4%	0%	7%	0%	0%	40%	0%	0%	81%	–	–	–	–	–	–	–

SMILES	%Inh (MAP3K3)	%Inh (MAP3K4)	%Inh (MAP4K2)	%Inh (MAP4K3)	%Inh (MAP4K4)	%Inh (MAP4K5)	%Inh (MAPKAPK2)	%Inh (MAPKAPK5)	%Inh (MARK1)	%Inh (MARK2)	%Inh (MAP3K3; 1 µM)	%Inh (MAP3K4; 1 µM)	%Inh (MAP4K2; 1 µM)	%Inh (MAP4K3; 1 µM)	%Inh (MAPKAPK2; 1 µM)	%Inh (MAPKAPK5; 1 µM)	%Inh (MARK2; 1 µM)
Clc1cccc(-c2nc(Nc3ccncc3)c3ccccc3n2)c1 [GW873004]	20%	23%	0%	0%	17%	3%	0%	0%	0%	0%	–	–	–	–	–	–	–
CNc1nccc(-c2c(-c3ccc(F)cc3)ncn2CCCN2CCOCC2)n1 [SB-222516]	0%	17%	0%	0%	0%	8%	0%	0%	0%	9%	–	–	–	–	–	–	–
COC(=O)c1cccc(NC(=O)NCCNc2ccnc(Nc3ccc(F)cc3)n2)c1 [GSK1379883]	0%	0%	0%	0%	0%	0%	24%	0%	0%	0%	–	–	–	–	–	–	–
Cc1cccc(-c2nc(Nc3ccc4[nH]nnc4c3)c3ccccc3n2)n1 [GW867587]	0%	0%	0%	0%	0%	0%	0%	0%	0%	0%	–	–	–	–	–	–	–
Clc1ccc(-c2cc(-c3c[nH]nc3-c3ccccn3)ccn2)cc1 [GW681251]	0%	19%	0%	0%	63%	18%	13%	0%	0%	0%	–	–	–	–	–	–	–
NC(=O)c1sc(-n2cnc3ccccc32)cc1OCc1ccccc1F [GSK1024306]	0%	23%	0%	0%	8%	21%	0%	0%	0%	0%	–	–	–	–	–	–	–
O=C(Nc1ccccc1F)NC1CCN(c2ccnc(Nc3ccc(F)cc3)n2)C1 (stereo not shown) [GSK1379722]	0%	14%	0%	0%	0%	0%	18%	0%	0%	0%	–	–	–	–	–	–	–
C[C@@H]1CCN(C(=O)CO)C[C@@H]1N(C)c1ncnc2[nH]ccc12	7%	5%	0%	0%	0%	0%	0%	0%	0%	0%	–	–	–	–	–	–	–
Cc1cc(N2CCC(NS(=O)(=O)c3ccc(F)cc3)CC2)nc(Nc2cccc(C#N)c2)n1.O=C(O)C(F)(F)F [GSK1653537]	0%	40%	0%	0%	5%	3%	23%	0%	0%	0%	–	–	–	–	–	–	–
c1ccc(-c2ccc3c(-c4ccnc(Nc5ccc6c(c5)OCCO6)n4)cnn3n2)cc1 [GW818941]	0%	14%	6%	4%	23%	20%	5%	13%	0%	0%	–	–	–	–	–	–	–
Nc1nc(-c2ccc3c(N)n[nH]c3c2)cc(N2CCC[C@@H](C(=O)Nc3ccccc3)C2)n1.O=C(O)C(F)(F)F.O=C(O)C(F)(F)F [GSK2288359]	0%	28%	0%	0%	5%	6%	0%	0%	0%	0%	–	–	–	–	–	–	–
COc1cc2ncnc(Nc3ccc(OCc4ccccc4Br)c(Cl)c3)c2cc1OC.Cl [GI261590]	0%	0%	0%	11%	0%	17%	15%	0%	29%	0%	–	–	–	–	–	–	–
CSc1ccc(NC2=C(c3ccccc3Cl)C(=O)NC2=O)cc1 [SB-342411]	0%	30%	0%	10%	2%	6%	3%	1%	3%	0%	–	–	–	–	–	–	–
FC(F)(F)c1ccc(-c2nn3ncccc3c2-c2ccnc(Nc3cccc(C(F)(F)F)c3)n2)cc1 [GW828205]	21%	8%	0%	0%	4%	0%	0%	0%	3%	0%	–	–	–	–	–	–	–
Cc1ccc(C)c(NC(=O)NCCNc2ccnc(Nc3ccc(F)cc3)n2)c1 [GSK1379878]	0%	0%	0%	0%	0%	0%	0%	0%	0%	0%	–	–	–	–	–	–	–
